In the supplement of paper PMC3334620:
In all, about 33,000 sequences were measured (“E-score (-0.5 to 0.5)”: median about -0.035, highest 2% from about 0.34 on). This excerpt belongs to a sample that is enriched for the highest values.

target: T1, Mot3 (UniProt P54785); test: PBM E-score (8-mer binding enrichment) (E-score (-0.5 to 0.5)); higher = stronger / more preferred TF binding; settings: protein concentration: 200 nM; construct: GST-full length
T1 sequence: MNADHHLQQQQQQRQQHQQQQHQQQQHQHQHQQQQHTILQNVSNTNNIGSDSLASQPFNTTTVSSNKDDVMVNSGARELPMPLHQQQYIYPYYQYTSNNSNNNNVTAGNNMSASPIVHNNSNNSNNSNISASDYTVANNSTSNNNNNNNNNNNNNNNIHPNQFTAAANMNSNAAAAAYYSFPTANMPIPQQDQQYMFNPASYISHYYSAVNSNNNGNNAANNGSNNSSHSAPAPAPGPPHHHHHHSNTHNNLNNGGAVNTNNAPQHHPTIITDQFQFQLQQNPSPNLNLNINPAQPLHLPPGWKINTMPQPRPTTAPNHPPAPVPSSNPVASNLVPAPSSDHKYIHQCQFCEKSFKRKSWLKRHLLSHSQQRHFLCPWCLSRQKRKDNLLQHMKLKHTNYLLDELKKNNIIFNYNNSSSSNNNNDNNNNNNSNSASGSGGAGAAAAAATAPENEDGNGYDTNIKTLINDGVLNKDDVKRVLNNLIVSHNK
Method: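 Universal 'all 10-mer' protein binding microarrays (Agilent AMADID 015681) probed with GST-tagged S. cerevisiae TFs (full-length or DBD) made by in vitro transcription/translation (PURExpress), about 100-200 nM. Bound TF was detected with fluorescent anti-GST. Each ungapped 8-mer (which stands for itself and its reverse complement) is scored by the PBM enrichment score (E-score), a modified Wilcoxon-Mann-Whitney statistic from -0.5 to +0.5, computed with the Universal PBM Analysis Suite. Scale: above 0.35 generally sequence-specific binding.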

Row | Sequence | PBM E-score
1 | CTCGTGTC | 0.184
2 | AGCACGCG | 0.17
3 | CCGCTCCG | -0.227
4 | ACCTGGGA | -0.0112
5 | ACACGATC | 0.347
6 | CCCCGGGG | -0.37
7 | AAGCATCC | -0.202
8 | CTCGTCGA | -0.0922
9 | AAGCAATG | -0.0928
10 | CACAGGTG | 0.0773
11 | GAAGGAAC | 0.468
12 | CCATGTCG | 0.247
13 | AAGGTAAT | 0.34
14 | AGGTACGC | 0.444
15 | ATGAAGTA | -0.0752
16 | AGCTACAG | -0.0877
17 | GGTAGGAC | -0.172
18 | GCATGTCA | 0.26
19 | GCCAGGCA | 0.436
20 | TAAAGGGA | 0.016
21 | AACACAAA | 0.22
22 | GGATGAAC | -0.105
23 | GGCACCGA | 0.356
24 | ATACATGA | 0.363
25 | AGGAACAT | 0.422

Row | Sequence | PBM E-score
26 | CAACCAGA | 0.0325
27 | ACACGTGA | 0.273
28 | ATGCTATG | 0.19
29 | ACAGGCGG | -0.015
30 | CAATTACA | 0.378
31 | CGCGCCAA | -0.0132
32 | GATGCCTA | 0.439
33 | AATGTCTG | -0.0738
34 | GGAAGGTA | 0.251
35 | CAGCCAGA | -0.3
36 | AGGGCCCT | -0.368
37 | TACAGGCA | 0.484
38 | ACGTCTCT | 0.0141
39 | ACCAACCG | -0.16
40 | AGAAAAAT | 0.133
41 | ACTTGCCG | -0.189
42 | CAAGGTAA | 0.258
43 | AGGAACAA | 0.401
44 | ATCAATGC | -0.189
45 | GCCAAAGA | -0.0826
46 | CCATCAGG | -0.179
47 | GGTGCGAC | -0.251
48 | CCAGGCGC | -0.00734
49 | ATCGGACA | -0.0499
50 | ATACACAC | 0.326

Row | Sequence | PBM E-score
51 | CGATTACG | 0.123
52 | GGCACCTA | 0.357
53 | GAGCGCAC | -0.307
54 | CCCGAAGG | -0.0155
55 | GCACAACC | -0.0592
56 | TGGAACAA | 0.136
57 | CCCATGGA | -0.187
58 | ACCTAGGT | 0.124
59 | GCTGTTTA | -0.0345
60 | TCGCGTAA | 0.374
61 | AAACCTGG | 0.0922
62 | GTAGGCTA | 0.226
63 | AGCCTGAA | 0.223
64 | CCATCTCC | -0.26
65 | GGTGCCTA | 0.492
66 | GGTGTTAA | 0.28
67 | GACGGTTA | -0.0411
68 | CATTGTGA | -0.0102
69 | GCGTTACC | 0.0266
70 | TATGGCAA | -0.0849
71 | GAACCCTC | -0.176
72 | AGGTCTTC | -0.0921
73 | AAAGGCAG | 0.282
74 | ACCATTTC | -0.123
75 | AAGTTCCC | -0.309

Row | Sequence | PBM E-score
76 | AGCCATAC | -0.163
77 | CAGAACCC | -0.0803
78 | GACATGAC | 0.175
79 | AATGCCGA | -0.249
80 | CGGAACCC | -0.0527
81 | AAATTGGA | -0.0378
82 | ATGCAAGG | -0.116
83 | GGTGCTAA | -0.0828
84 | CAGCCGCG | -0.0863
85 | ATAGGTAG | 0.109
86 | CCGTGTAA | 0.403
87 | CCCCACAA | -0.0534
88 | AGGGCACT | 0.0516
89 | CTTAGGCA | 0.444
90 | GGTGCCAC | -0.168
91 | CACAACAG | 0.181
92 | ATGTTAAG | 0.37
93 | ACCTACCA | 0.12
94 | AAGGTAAG | 0.27
95 | AAACAAGC | 0.0864
96 | AATACAAG | 0.313
97 | CACCAGGA | -0.104
98 | ACAGGCCT | 0.00325
99 | GTTTCATA | -0.0759
100 | GGACAGCA | -0.224

Row | Sequence | PBM E-score
101 | CCTTAACA | 0.315
102 | AATAGGCT | 0.161
103 | CCTGTAAC | 0.295
104 | TCTTAACA | 0.346
105 | AGCAGTAG | -0.226
106 | ACACGTTG | 0.305
107 | GGGAAAAC | -0.195
108 | CGCGTGTC | 0.196
109 | ATTACATA | 0.406
110 | GGAAACGA | 0.0799
111 | TACCAATA | -0.253
112 | GTTGTGTA | 0.373
113 | GTTGTTAA | 0.275
114 | TGCCTAAA | 0.476
115 | ATATTACA | 0.332
116 | AGATAGCG | -0.0829
117 | AAGTTCCT | 0.341
118 | ACCTCAGC | -0.124
119 | AAGTTAAA | 0.219
120 | GGGAGGCA | 0.364
121 | ACGTGCCA | 0.00099
122 | AACATGAT | 0.349
123 | ACGGCCTA | -0.0205
124 | GATGTACA | 0.259
125 | CTTTACAC | 0.415

Row | Sequence | PBM E-score
126 | CTACATAA | 0.228
127 | CGAAGGCG | 0.193
128 | ATCAACAT | 0.339
129 | AGGCATAG | 0.274
130 | CGGTTTAC | 0.134
131 | TGCAGCCA | -0.192
132 | GATGTATA | 0.195
133 | CACCTCCA | -0.138
134 | ATGCCCCC | -0.266
135 | ATTAGGCG | -0.0797
136 | GATGTCGA | 0.215
137 | AGGTACGA | 0.346
138 | AACACACG | 0.266
139 | CTGCGTAA | 0.302
140 | ATGCCTGA | 0.376
141 | ACACACGG | 0.182
142 | AGGCATGG | 0.229
143 | AGGAAATC | 0.373
144 | GGAGGAAA | 0.0847
145 | CCATGTAC | 0.327
146 | TACGCAAA | 0.206
147 | AAAGGCCT | -0.0542
148 | TGCAGGCA | 0.484
149 | GAAACTCA | -0.0953
150 | CTCAAGCA | -0.101

Row | Sequence | PBM E-score
151 | GATGTAGA | 0.195
152 | CCCAACGA | -0.0748
153 | ACACCTAA | 0.168
154 | GACTGCTA | -0.251
155 | ATCCTTAA | 0.00499
156 | AAACTTCG | 0.0118
157 | CCAGGCCA | -0.29
158 | AAGGTACC | 0.419
159 | GGAGGAAC | 0.272
160 | ATGCCTGC | 0.407
161 | ACAGGCTA | 0.183
162 | AGCGAAGC | -0.0443
163 | GTCTCATA | -0.0702
164 | ACTATGTA | 0.36
165 | AGGCAACA | 0.482
166 | ACGTAATC | 0.29
167 | CAACATGA | 0.352
168 | ATTACAAC | 0.286
169 | ATTGTGTG | 0.0589
170 | AAAGGCTT | -0.0548
171 | TGAAGGCA | 0.483
172 | AGAGTTCC | -0.135
173 | CCGCAGGC | 0.272
174 | TCGCCCCA | -0.213
